Results on one compound are retold here after PubChem BioAssay AID588350 (The Scripps Research Institute Molecular Screening Center, 2011).

Molecules are shown by their SMILES. The campaign covered roughly 1,900 compounds. About 1,200 (63%) were called active.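 The calls were made as follows: active = mean activation above the mean of solvent-only control wells plus 3 SD (cut at about 22% in these data); inactive = the rest.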 The set was probably picked from earlier hits. The entries come from a sample that favours actives as a whole.

This assay can be described thus: GAA30 FXN promoter activators, confirmation, counter-screen for GAA850 frataxin promoter activator project, cell-based, luminescence, HEK293, lucGAA30, triplicate (AID 588350).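 Also: counterscreen of GAA850 promoter hits where activity marks nonselective or luminescence artifacts.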 Particulars: HEK293 lucGAA30 FXN promoter luciferase, 24 h; at 6 µM; active compounds read high. (In general: Counterscreens check selectivity or assay interference.)
As for `CC(C)(C)c1ccc(OC(=O)N2CCCCC2)cc1`, the activation was 101% (active).
